Measured values published in the supplement of paper PMC10849652.
About 8,800 targets were measured; listed, in parts, are those with a hit and a random draw of the rest. About 0.5% of all pairs of compound and target were hits. A number with no mark means an inactive call.

What was measured:
Assay in all cases: log2 fold change, soluble protein after heating vs DMSO (PISA); higher = thermal stabilisation; K562 lysate, 10 uM; active = over 0.2 and 3.5 SD of the protein, either way, in both replicates (recomputed)
lapatinib = compound: CS(=O)(=O)CCNCc1ccc(-c2ccc3ncnc(Nc4ccc(OCc5cccc(F)c5)c(Cl)c4)c3c2)o1 [lapatinib]
Procedure, shortened: (§1)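 Soluble protein was defined as the supernatant remaining after 21,000xg for 90 min, following pooling of heated aliquots and adjustment to 0.5% NP-40 at 4°C. Before that, crude K562 extract at 1 mg/mL protein in PBS pH 7.4 with 1 mM MgCl2 was treated with 10 μM compound for 30 min and heated for 3 min across 48°C-58°C. Quantification used TMTpro 16plex LC-MS/MS with channel sums equalised, and values are log-two fold changes in thermal stability relative to solvent controls from duplicates.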

pictilisib = compound: CS(=O)(=O)N1CCN(Cc2cc3nc(-c4cccc5[nH]ncc45)nc(N4CCOCC4)c3s2)CC1 [pictilisib]
Procedure, shortened: as §1

crizotinib = compound: C[C@@H](Oc1cc(-c2cnn(C3CCNCC3)c2)cnc1N)c1c(Cl)ccc(F)c1Cl [crizotinib]
Procedure, shortened: as §1

[1] = compound: C[C@H](C1=CC=C(C=C1)C(=O)NC2=C3C=CNC3=NC=C2)N
Procedure, shortened: as §1

duvelisib = compound: C[C@H](Nc1ncnc2nc[nH]c12)c1cc2cccc(Cl)c2c(=O)n1-c1ccccc1 [duvelisib]
Procedure, shortened: as §1

gandotinib = compound: Cc1cc(Nc2cc(CN3CCOCC3)c3nc(C)c(Cc4ccc(Cl)cc4F)n3n2)n[nH]1 [gandotinib]
Procedure, shortened: as §1

tozasertib = compound: Cc1cc(Nc2cc(N3CCN(C)CC3)nc(Sc3ccc(NC(=O)C4CC4)cc3)n2)n[nH]1 [tozasertib]
Procedure, shortened: as §1

doramapimod = compound: Cc1ccc(-n2nc(C(C)(C)C)cc2NC(=O)Nc2ccc(OCCN3CCOCC3)c3ccccc23)cc1 [doramapimod]
Procedure, shortened: as §1

bafetinib = compound: Cc1ccc(NC(=O)c2ccc(CN3CC[C@H](N(C)C)C3)c(C(F)(F)F)c2)cc1Nc1nccc(-c2cncnc2)n1 [bafetinib]
Procedure, shortened: as §1

[2] = compound: Cc1cccc(CC(=O)N2CCc3c2ccc(-c2cn(C)c4ncnc(N)c24)c3F)n1
Procedure, shortened: as §1

nilotinib = compound: Cc1cn(-c2cc(NC(=O)c3ccc(C)c(Nc4nccc(-c5cccnc5)n4)c3)cc(C(F)(F)F)c2)cn1 [nilotinib]
Procedure, shortened: as §1

[3] = compound: Cc1nc(Nc2n[nH]c3c2CN(C(=O)N[C@H](CN(C)C)c2ccccc2)C3(C)C)c2sccc2n1
Procedure, shortened: as §1

dasatinib = compound: Cc1nc(Nc2ncc(C(=O)Nc3c(C)cccc3Cl)s2)cc(N2CCN(CCO)CC2)n1 [dasatinib]
Procedure, shortened: as §1

[4] = compound: Cc1ncc(-c2ccnc(Nc3ccc(S(C)(=O)=O)cc3)n2)n1C(C)C
Procedure, shortened: as §1

[5] = compound: Cn1cc(-c2ccc3c(c2)CCN3C(=O)Cc2cccc(C(F)(F)F)c2)c2c(N)ncnc21
Procedure, shortened: as §1

quisinostat = compound: Cn1cc(CNCC2CCN(c3ncc(C(=O)NO)cn3)CC2)c2ccccc21 [quisinostat]
Procedure, shortened: as §1

tipifarnib = compound: Cn1cncc1[C@@](N)(c1ccc(Cl)cc1)c1ccc2c(c1)c(-c1cccc(Cl)c1)cc(=O)n2C [tipifarnib]
Procedure, shortened: as §1

[6] = compound: NC(=O)Nc1cc(-c2cccc(F)c2)sc1C(=O)N[C@H]1CCCNC1
Procedure, shortened: as §1

[7] = compound: NC(=O)c1cnc(N[C@@H]2CCCC[C@@H]2N)nc1Nc1cccc(-n2nccn2)c1
Procedure, shortened: as §1

[8] = compound: NC1(c2ccc(-c3nc4ccn5c(=O)[nH]nc5c4cc3-c3ccccc3)cc2)CCC1
Procedure, shortened: as §1

UniProt Q9NVU0, sequence (Q9NVU0 whole entry, looked up): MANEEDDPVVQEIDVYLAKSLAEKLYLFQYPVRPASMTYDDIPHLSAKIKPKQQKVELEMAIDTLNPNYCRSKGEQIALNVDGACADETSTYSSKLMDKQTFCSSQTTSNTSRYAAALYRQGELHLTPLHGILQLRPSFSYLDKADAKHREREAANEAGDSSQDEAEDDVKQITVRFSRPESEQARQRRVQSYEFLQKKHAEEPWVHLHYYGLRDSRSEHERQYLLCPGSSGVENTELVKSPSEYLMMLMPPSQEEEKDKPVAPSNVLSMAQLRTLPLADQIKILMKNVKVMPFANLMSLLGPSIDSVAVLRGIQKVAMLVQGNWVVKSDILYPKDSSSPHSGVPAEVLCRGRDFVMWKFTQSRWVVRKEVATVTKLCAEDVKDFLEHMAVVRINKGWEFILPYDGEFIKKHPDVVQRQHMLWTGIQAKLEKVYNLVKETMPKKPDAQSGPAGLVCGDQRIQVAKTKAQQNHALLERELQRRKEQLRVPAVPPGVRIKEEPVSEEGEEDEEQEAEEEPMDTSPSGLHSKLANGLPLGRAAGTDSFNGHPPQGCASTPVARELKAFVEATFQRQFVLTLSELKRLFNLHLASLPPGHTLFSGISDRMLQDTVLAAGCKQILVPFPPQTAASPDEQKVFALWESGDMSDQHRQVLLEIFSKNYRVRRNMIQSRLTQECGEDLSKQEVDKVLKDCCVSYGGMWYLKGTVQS
UniProt P46020, sequence (P46020 whole entry, looked up): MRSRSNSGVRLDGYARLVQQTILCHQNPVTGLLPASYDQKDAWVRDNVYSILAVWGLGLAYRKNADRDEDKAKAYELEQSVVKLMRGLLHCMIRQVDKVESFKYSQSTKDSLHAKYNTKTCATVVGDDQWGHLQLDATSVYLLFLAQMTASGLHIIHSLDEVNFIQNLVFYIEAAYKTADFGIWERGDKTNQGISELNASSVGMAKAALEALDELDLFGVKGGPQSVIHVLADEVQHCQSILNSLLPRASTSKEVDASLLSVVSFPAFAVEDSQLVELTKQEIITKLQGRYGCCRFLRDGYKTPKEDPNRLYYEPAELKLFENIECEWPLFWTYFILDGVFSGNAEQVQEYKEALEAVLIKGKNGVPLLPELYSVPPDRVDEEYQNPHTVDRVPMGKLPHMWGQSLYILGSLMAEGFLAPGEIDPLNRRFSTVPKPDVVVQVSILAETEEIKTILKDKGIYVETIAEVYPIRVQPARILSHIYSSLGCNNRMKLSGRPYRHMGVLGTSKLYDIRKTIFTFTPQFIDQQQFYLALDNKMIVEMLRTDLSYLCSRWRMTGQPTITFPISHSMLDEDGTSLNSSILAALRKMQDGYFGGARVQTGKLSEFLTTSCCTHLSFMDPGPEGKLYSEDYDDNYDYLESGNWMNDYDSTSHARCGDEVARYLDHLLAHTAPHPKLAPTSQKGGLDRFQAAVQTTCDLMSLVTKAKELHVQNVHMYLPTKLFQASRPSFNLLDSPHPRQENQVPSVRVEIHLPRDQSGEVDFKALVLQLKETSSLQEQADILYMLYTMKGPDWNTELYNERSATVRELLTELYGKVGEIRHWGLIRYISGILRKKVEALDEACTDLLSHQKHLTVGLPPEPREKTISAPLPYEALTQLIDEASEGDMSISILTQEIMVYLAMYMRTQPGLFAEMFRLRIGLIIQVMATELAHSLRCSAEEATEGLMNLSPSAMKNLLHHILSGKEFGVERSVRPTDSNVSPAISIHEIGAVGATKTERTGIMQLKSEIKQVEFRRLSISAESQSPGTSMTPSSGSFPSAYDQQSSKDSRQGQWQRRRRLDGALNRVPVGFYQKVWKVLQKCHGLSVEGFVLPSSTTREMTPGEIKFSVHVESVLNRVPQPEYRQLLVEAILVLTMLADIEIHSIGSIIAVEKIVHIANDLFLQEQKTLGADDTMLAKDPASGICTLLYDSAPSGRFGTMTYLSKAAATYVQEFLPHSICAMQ
UniProt Q5JRX3, sequence (Q5JRX3 whole entry, looked up): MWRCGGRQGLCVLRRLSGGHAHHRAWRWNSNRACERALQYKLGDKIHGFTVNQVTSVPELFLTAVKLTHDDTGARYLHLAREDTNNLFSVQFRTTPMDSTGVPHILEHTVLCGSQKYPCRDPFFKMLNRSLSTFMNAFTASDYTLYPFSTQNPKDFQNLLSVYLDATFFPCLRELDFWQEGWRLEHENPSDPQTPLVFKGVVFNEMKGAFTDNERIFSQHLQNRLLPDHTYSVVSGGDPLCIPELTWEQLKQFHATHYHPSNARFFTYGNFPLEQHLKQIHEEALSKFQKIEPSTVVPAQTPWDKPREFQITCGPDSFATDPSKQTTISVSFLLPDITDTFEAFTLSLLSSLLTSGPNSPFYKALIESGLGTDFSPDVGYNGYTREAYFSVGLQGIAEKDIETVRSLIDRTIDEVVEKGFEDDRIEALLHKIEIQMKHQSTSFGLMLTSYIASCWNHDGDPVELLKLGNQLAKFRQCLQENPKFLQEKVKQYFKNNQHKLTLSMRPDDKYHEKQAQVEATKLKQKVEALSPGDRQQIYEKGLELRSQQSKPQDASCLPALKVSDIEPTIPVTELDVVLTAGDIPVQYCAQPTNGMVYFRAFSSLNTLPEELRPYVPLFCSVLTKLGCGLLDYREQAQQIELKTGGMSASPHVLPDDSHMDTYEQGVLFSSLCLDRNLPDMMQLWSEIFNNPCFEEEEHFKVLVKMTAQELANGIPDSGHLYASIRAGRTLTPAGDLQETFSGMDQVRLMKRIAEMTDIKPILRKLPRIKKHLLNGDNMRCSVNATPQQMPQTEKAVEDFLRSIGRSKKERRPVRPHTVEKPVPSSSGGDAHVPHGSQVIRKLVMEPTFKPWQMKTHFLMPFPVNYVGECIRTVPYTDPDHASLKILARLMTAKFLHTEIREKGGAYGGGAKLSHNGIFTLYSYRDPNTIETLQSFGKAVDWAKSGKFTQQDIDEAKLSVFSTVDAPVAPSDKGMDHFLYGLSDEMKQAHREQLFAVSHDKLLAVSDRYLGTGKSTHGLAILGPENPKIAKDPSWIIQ
UniProt P13667, sequence (P13667 whole entry, looked up): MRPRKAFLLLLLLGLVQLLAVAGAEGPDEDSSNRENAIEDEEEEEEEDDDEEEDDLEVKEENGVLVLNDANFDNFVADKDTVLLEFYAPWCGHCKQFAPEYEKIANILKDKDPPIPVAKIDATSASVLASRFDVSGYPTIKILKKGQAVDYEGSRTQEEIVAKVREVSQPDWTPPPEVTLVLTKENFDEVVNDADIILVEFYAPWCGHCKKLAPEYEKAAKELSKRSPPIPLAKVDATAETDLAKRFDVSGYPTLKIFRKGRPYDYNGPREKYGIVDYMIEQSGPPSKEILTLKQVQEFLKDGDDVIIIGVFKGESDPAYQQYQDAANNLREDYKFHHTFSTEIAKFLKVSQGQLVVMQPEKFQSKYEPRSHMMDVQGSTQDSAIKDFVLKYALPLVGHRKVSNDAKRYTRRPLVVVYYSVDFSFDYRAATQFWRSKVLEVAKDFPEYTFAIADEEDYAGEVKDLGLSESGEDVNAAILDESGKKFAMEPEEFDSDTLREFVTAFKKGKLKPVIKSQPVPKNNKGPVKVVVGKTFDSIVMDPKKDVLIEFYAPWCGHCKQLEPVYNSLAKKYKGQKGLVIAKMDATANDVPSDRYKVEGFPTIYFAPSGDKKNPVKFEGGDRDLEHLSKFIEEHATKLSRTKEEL
UniProt Q9UBF8, sequence (Q9UBF8 whole entry, looked up): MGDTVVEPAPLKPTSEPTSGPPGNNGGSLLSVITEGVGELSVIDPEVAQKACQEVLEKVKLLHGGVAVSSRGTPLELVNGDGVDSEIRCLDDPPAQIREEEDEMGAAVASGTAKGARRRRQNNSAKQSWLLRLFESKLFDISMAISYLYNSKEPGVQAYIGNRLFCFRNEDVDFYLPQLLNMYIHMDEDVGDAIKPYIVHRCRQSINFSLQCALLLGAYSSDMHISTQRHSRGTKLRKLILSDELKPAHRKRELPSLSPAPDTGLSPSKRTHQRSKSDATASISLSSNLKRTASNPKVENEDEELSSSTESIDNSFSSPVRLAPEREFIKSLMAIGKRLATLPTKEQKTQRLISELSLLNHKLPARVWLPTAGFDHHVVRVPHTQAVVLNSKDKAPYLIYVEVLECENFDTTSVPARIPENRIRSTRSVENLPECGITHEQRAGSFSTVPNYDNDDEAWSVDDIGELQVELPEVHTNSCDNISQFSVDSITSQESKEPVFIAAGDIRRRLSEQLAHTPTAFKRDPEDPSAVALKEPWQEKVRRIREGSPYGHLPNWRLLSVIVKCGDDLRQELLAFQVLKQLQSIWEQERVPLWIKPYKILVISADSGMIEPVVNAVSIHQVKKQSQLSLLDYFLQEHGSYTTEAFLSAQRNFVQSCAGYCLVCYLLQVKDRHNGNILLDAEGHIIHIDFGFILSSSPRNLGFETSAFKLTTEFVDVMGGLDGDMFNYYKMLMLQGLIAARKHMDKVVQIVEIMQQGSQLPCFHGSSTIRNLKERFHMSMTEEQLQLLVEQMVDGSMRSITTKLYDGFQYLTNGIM
UniProt Q9Y244, sequence (Q9Y244 whole entry, looked up): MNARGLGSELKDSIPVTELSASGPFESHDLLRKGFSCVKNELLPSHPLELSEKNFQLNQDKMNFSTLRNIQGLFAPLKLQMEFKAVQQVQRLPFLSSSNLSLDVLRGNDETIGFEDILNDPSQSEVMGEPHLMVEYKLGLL
UniProt P78356, sequence (P78356 whole entry, looked up): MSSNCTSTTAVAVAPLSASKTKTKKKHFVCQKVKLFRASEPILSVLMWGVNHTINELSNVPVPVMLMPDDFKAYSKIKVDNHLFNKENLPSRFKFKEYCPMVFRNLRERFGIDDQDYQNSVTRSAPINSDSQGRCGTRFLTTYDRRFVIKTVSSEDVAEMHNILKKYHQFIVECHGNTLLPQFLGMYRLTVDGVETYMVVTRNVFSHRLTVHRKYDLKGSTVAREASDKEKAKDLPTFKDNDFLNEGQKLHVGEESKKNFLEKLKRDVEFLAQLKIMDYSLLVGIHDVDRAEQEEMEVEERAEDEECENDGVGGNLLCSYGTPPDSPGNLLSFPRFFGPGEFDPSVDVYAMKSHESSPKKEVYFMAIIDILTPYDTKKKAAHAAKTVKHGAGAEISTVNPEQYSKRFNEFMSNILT

Target	log2 fold change (lapatinib)	log2 fold change (pictilisib)	log2 fold change (crizotinib)	log2 fold change [1]	log2 fold change (duvelisib)	log2 fold change (gandotinib)	log2 fold change (tozasertib)	log2 fold change (doramapimod)	log2 fold change (bafetinib)	log2 fold change [2]	log2 fold change (nilotinib)	log2 fold change [3]	log2 fold change (dasatinib)	log2 fold change [4]	log2 fold change [5]	log2 fold change (quisinostat)	log2 fold change (tipifarnib)	log2 fold change [6]	log2 fold change [7]	log2 fold change [8]
PIP4K2B (UniProt P78356)	0.033	0.044	-0.019	0.01	0.006	0.029	-0.029	-0.001	0.164	-0.067	0.032	0.024	0.151	0.093	0.008	-0.017	-0.007	0	0.002	-0.034
PRIM2 (UniProt P49643)	0.045	-0.025	-0.017	0.007	-0.002	-0.056	-0.04	0.028	-0.1	0.004	0.052	0.007	-0.038	-0.012	0.02	-0.027	-0.037	0.018	-0.001	-0.021
PRKACA (UniProt P17612)	-0.008	-0.012	0.022	-0.159	-0.059	0.115	-0.12	-0.113	-0.073	0.151	-0.055	0.638 (active)	0.07	0.068	0.049	0.097	-0.083	0.637 (active)	0.273	-0.038
PLEKHF1 (UniProt Q96S99)	-0.022	-0.016	-0.021	-0.043	0.058	0.023	0.02	0.016	0.013	0.026	-0.03	-0.028	-0.016	0.012	-0.027	-0.009	-0.012	0.021	-0.002	-0.023
PHKA1 (UniProt P46020)	-0.117	-0.003	-0.001	-0.042	-0.044	0.069	0.009	0.024	0.051	-0.047	-0.059	0.14	-0.138	-0.007	0.029	-0.072	-0.021	0.272 (active)	0.091	-0.053
PICALM (UniProt Q13492)	0.012	0.001	0.024	0.052	0.012	0.022	0.013	0.028	-0.055	-0.007	-0.012	-0.01	-0.036	-0.009	0.001	-0.003	-0.042	-0.018	0.012	0.007
POMP (UniProt Q9Y244)	0.048	0.031	-0.054	0.221	0.11	-0.063	0.022	0.038	0.017	-0.038	0.021	0.057	0.048	0.301 (active)	0	-0.054	-0.046	-0.007	0.039	-0.002
PDIA4 (UniProt P13667)	-0.018	0.006	0.09	0.029	-0.011	-0.026	0	-0.057	0.014	-0.045	0.008	-0.006	0.006	0.014	0.004	0.154	0.029	-0.004	-0.02	0.008
PCIF1 (UniProt Q9H4Z3)	-0.059	-0.016	-0.001	-0.239 (active)	0.216	0.074	-0.003	0.017	-0.059	0.09	0.018	-0.089	0.118	0.011	-0.439 (active)	0.019	0.015	-0.016	-0.006	0.022
PTPN6 isoform 4 (UniProt P29350)	-0.227	-0.058	0.02	-0.038	-0.013	-0.28	0	0.015	-0.278	0.135	-0.002	-0.028	0.028	-0.043	0.071	0.01	0.055	-0.03	-0.128	0.062
PITRM1 isoform 2 (UniProt Q5JRX3)	-0.001	-0.025	0.053	0.04	0.029	0.013	0.006	-0.024	-0.023	-0.062	0.014	-0.035	0.011	-0.021	-0.002	0.021	0.013	0.005	0	-0.008
PDE4DIP isoform 4 (UniProt Q5VU43)	-0.003	-0.076	-0.048	-0.069	-0.017	0.116	-0.005	0	-0.073	0.05	-0.026	0.004	0.007	-0.015	-0.029	-0.083	-0.032	-0.018	-0.034	-0.011
PHOSPHO2 (UniProt Q8TCD6)	-0.043	0.015	-0.001	-0.063	-0.044	-0.009	-0.184	-0.045	-0.024	-0.002	0.003	-0.013	0.024	0.038	-0.033	0.03	0.068	-0.036	-0.004	0.013
PRPH isoform 2 (UniProt P41219)	0.082	0.131	0.05	0.03	0.051	-0.08	0.096	-0.015	0.025	0.001	-0.022	0.032	-0.019	-0.024	0.036	0.034	-0.02	-0.027	0.028	0.094
PI4KB (UniProt Q9UBF8)	0.02	0.031	-0.011	-0.01	0.005	0.011	-0.02	0.055	-0.073	0.014	0.003	0.145	0.002	0.165	0.013	-0.072	-0.024	-0.026	-0.049	-0.014
POLR3E (UniProt Q9NVU0)	-0.014	-0.001	0.003	-0.001	0.01	-0.028	-0.011	-0.001	-0.018	0.013	0.017	-0.054	-0.035	-0.018	0.018	-0.023	0.04	0.037	0.009	-0.001
